Results: paper PMC5540273 (PLoS ONE, 2017)

Assays:
Settings in all cases: concentration: 1 μM, replicates: in singlicate; n = 1
MYLK4 = system: MYLK4
MYLK = system: MYLK
MYO3A = system: MYO3A
MYO3B = system: MYO3B
NDR1 = system: T1, NDR1
T1 construct: gene STK38

NDR2 = system: NDR2
NEK10 = system: NEK10
NEK11 = system: NEK11
NEK1 = system: NEK1
NEK2 = system: NEK2
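Note: KINOMEscan kinase panel screen.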

Row | SMILES | %Inh (MYLK4) [%] | %Inh (MYLK) [%] | %Inh (MYO3A) [%] | %Inh (MYO3B) [%] | %Inh (NDR1) [%] | %Inh (NDR2) [%] | %Inh (NEK10) [%] | %Inh (NEK11) [%] | %Inh (NEK1) [%] | %Inh (NEK2) [%]
1 | Clc1cc(Nc2ncnc3cc[nH]c23)ccc1OCc1ccccn1 | 9 | 17 | 24 | 20 | 14 | 0 | 0 | 0 | 5 | 0
2 | C[C@@H]1CCN(C(=O)CO)C[C@@H]1N(C)c1ncnc2[nH]ccc12 | 0 | 3 | 0 | 0 | 6 | 14 | 48 | 0 | 0 | 0
3 | FC(F)(F)c1cc(Nc2nccc(-c3c(-c4ccc(Cl)cc4)nn4ncccc34)n2)ccc1Cl [GW829351] | 1 | 0 | 0 | 0 | 16 | 0 | 0 | 0 | 0 | 0
4 | Cl.c1ccc(Cn2ccc3cc(Nc4ncnc5ccccc45)ccc32)cc1 [GW275568] | 26 | 21 | 16 | 0 | 32 | 1 | 29 | 0 | 0 | 14
5 | CNc1nccc(-c2c(-c3ccc(F)cc3)ncn2CCCN2CCOCC2)n1 [SB-222516] | 0 | 0 | 0 | 0 | 0 | 28 | 0 | 0 | 0 | 0
6 | CSc1ccc(NC2=C(c3ccccc3Cl)C(=O)NC2=O)cc1 [SB-342411] | 10 | 4 | 0 | 0 | 31 | 0 | 29 | 0 | 75 | 8
7 | CN1c2ccc(-c3ccc(C(=O)NCCO)cc3)cc2-c2[nH]ncc2S1(=O)=O | 0 | 87 | 6 | 0 | 26 | 0 | 0 | 0 | 8 | 6
8 | COc1cc2c(Nc3cccc(NC(=O)c4ccccc4)c3)ncnc2cc1OCCCN1CCOCC1 [GSK223810] | 2 | 2 | 0 | 0 | 0 | 0 | 0 | 0 | 1 | 2
9 | Cn1cc(-c2ccc3c(c2)CCN3C(=O)Cc2cccc(C(F)(F)F)c2)c2c(N)ncnc21 [GSK2606414] | 0 | 1 | 0 | 7 | 0 | 0 | 18 | 14 | 0 | 15
10 | CCCc1ccc(S(=O)(=O)NC2CCN(c3ccnc(Nc4ccc(OC)cc4)n3)C2)cc1 (stereo not shown) [GSK1379737] | 0 | 30 | 15 | 0 | 0 | 0 | 21 | 27 | 0 | 0
11 | C[C@H]1CC[C@@H](C(=O)Nc2ccccc2)CN1c1cc(-c2ccc3c(N)n[nH]c3c2)nc(N)n1 [GSK2283293] | 0 | 40 | 7 | 0 | 13 | 0 | 0 | 0 | 0 | 0
12 | OCCOCCn1ccc2ncnc(Nc3ccc(Oc4cccc(Cl)c4)c(Cl)c3)c21 | 0 | 0 | 0 | 0 | 30 | 0 | 0 | 0 | 0 | 0
13 | O=C(Nc1n[nH]c2nc(-c3ccco3)c(Br)cc12)c1ccc(CN2CCCC2)cc1.O=C(O)[C@H](O)[C@@H](O)C(=O)O [SB-742352] | 5 | 83 | 0 | 8 | 0 | 0 | 0 | 0 | 0 | 6
14 | COc1ccc(-c2oc3ncnc(N)c3c2-c2ccc(OC)cc2)cc1 [SB-589132] | 9 | 18 | 25 | 0 | 15 | 37 | 49 | 45 | 9 | 5
15 | Nc1nc(-c2ccc3c(N)n[nH]c3c2)cc(N2CCCCC2)n1 [GSK2228768] | 0 | 1 | 0 | 0 | 0 | 0 | 0 | 0 | 0 | 3
16 | CCC(CC)(CC)n1cnc2c(N)ncnc21 [SKF-97620] | 0 | 0 | 0 | 35 | 42 | 16 | 65 | 0 | 0 | 0
17 | Cc1cccc(-c2nc(Nc3ccc4[nH]nnc4c3)c3ccccc3n2)n1 [GW867587] | 1 | 0 | 0 | 0 | 0 | 6 | 0 | 0 | 0 | 0

Row | SMILES | %Inh (MYLK4) [%] | %Inh (MYLK) [%] | %Inh (MYO3A) [%] | %Inh (MYO3B) [%] | %Inh (NDR1) [%] | %Inh (NDR2) [%] | %Inh (NEK10) [%] | %Inh (NEK11) [%] | %Inh (NEK1) [%] | %Inh (NEK2) [%]
18 | Cl.O=S(=O)(c1cccc(F)c1)c1ccc(Nc2ncnc3cc(Br)sc23)cc1Cl [GSK306886] | 9 | 3 | 22 | 0 | 8 | 1 | 0 | 1 | 32 | 5
19 | Fc1cccc(COc2ccc(Nc3ncnc4nn5ccccc5c34)cc2Cl)c1 [GW689066] | 0 | 0 | 18 | 0 | 55 | 0 | 0 | 11 | 0 | 0
20 | Cc1cc(N2CCC(NS(=O)(=O)c3ccc(F)cc3)CC2)nc(Nc2cccc(C#N)c2)n1.O=C(O)C(F)(F)F [GSK1653537] | 0 | 0 | 0 | 0 | 0 | 0 | 1 | 0 | 55 | 0
21 | CN1CCC(n2cnc(-c3ccc(F)cc3)c2-c2ccnc(NC3CCNCC3)n2)CC1 [SB-229482] | 11 | 5 | 14 | 0 | 0 | 0 | 13 | 0 | 0 | 0
22 | O=C(Nc1ccccc1F)NC1CCN(c2ccnc(Nc3ccc(F)cc3)n2)C1 (stereo not shown) [GSK1379722] | 0 | 0 | 2 | 0 | 12 | 0 | 22 | 2 | 0 | 0
23 | CNc1nccc(-c2c(-c3ccc(F)cc3)ncn2C2CCN(C)CC2)n1 [SB-222903] | 0 | 0 | 0 | 19 | 33 | 17 | 0 | 0 | 0 | 0
24 | O=C(c1ccc(-c2cc(-c3c[nH]nc3-c3ccccn3)ccn2)cc1)N1CCCC1 [GW792479] | 4 | 31 | 9 | 16 | 21 | 3 | 18 | 0 | 0 | 3
25 | CC(C)(C)c1ccc(-n2cnc3c(N)ncnc32)cc1 [SKF-97263] | 3 | 8 | 1 | 8 | 0 | 0 | 0 | 0 | 0 | 0
26 | Cn1ccc2ncnc(Oc3ccc(NC(=O)Nc4cccnc4)c(Cl)c3)c21 | 0 | 0 | 0 | 1 | 0 | 14 | 0 | 0 | 0 | 0
27 | Nc1nc(-c2cccnc2)c(-c2ccnc3ccccc23)s1 [GW684083] | 83 | 15 | 0 | 0 | 0 | 11 | 77 | 27 | 0 | 13
28 | CS(=O)(=O)CCNCc1nc(-c2ccc3ncnc(Nc4ccc(OCc5cccc(F)c5)c(Cl)c4)c3c2)cs1.Cl [GW583340] | 4 | 1 | 34 | 0 | 0 | 15 | 0 | 0 | 0 | 16
29 | Nc1nccc2scc(-c3ccc4c(c3)CCN4C(=O)Cc3cc(F)ccc3F)c12 [GSK2587663] | 0 | 24 | 0 | 0 | 0 | 0 | 12 | 9 | 0 | 7
30 | COC(=O)c1cccc(NC(=O)NCCNc2ccnc(Nc3ccc(F)cc3)n2)c1 [GSK1379883] | 6 | 11 | 31 | 0 | 0 | 27 | 8 | 10 | 0 | 0
31 | Oc1ccc2ncnc(Nc3ccc(OCc4ccccc4)cc3)c2c1 [GI262866] | 3 | 0 | 0 | 0 | 0 | 0 | 0 | 0 | 0 | 0
32 | FC(F)(F)c1ccc(-c2nn3ncccc3c2-c2ccnc(Nc3cccc(C(F)(F)F)c3)n2)cc1 [GW828205] | 1 | 40 | 0 | 0 | 19 | 0 | 0 | 0 | 0 | 0
33 | NC(=O)c1sc(-n2cnc3ccccc32)cc1OCc1ccccc1F [GSK1024306] | 6 | 2 | 3 | 0 | 0 | 11 | 22 | 32 | 0 | 0
34 | CCc1nc(-c2cccc(C)c2)c(-c2ccnc(NC(=O)c3ccccc3)c2)s1 | 0 | 18 | 65 | 0 | 0 | 22 | 6 | 0 | 0 | 0
